# ELG1 repair inh = inhibitors of ELG1-dependent DNA repair in HEK293T cells. AID 504467. 330,000 tested, 2.3% active. Potency, µM (series often up to 46.1 µM), usual class: inhibitors. HEK293T ELG1-luciferase reporter, luminescence, 16 h; DNA damage induced by 5-fluorouridine; further: nearly all actives have a fitted effect of over 55% in size
#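 Step one: seed 2,000 cells per well. Step two: pin-transfer compound or DMSO alongside 5-fluorouridine. Step three: incubate 16 hr, 37 °C, 5% CO2. Step four: add ONE-Glo, wait 30 min, read luminescence.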
# Nrf2 block = inhibitors of Nrf2 signaling | Potency, µM (highest dose often 46 µM), hits mostly inhibitors | AID 504444 | 360,000 tested, 2.1% active | A549 ARE-Fluc reporter, luciferase luminescence, 18-24 h; further: nearly all actives have a fitted effect of over 60% in size
#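 A549 ARE_Fluc cells (5000/well, 5% FBS OPTI-MEM) pre-incubated 2 h, then treated with compounds 18-24 h at 37C/5% CO2 in concentration-response. CellTiter-Fluor viability read first; BugLite luciferase luminescence after 15 min at room temperature gives Nrf2 activity.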
# Nrf2 ARE act = activates Nrf2 signaling; AREc32 ARE-luciferase reporter (MCF7-derived line), luminescence, 24 h; Potency, µM (titrated, usually from 46.1 µM), hits mostly activators; 410,000 tested, 0.31% active; AID 624171; further: nearly all actives have a fitted effect of over 65% in size
#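 ARE activation measured as luciferase luminescence (Steady-Glo, 30 min RT) in AREc32_Fluc cells after 24 hr compound exposure at 37 deg C, 5% CO2; cells seeded overnight at 1000/well in OPTI-MEM, 5% FBS.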
# A549 viability = counter-screen for Nrf2 inhibitors: cytotoxicity in A549 cells. A549 ARE-Fluc cells, CellTiter-Fluor viability, 18-24 h. Potency, µM (series often up to 46 µM), usual class: inhibitors. 390,000 tested, 0.16% active. AID 504648
#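 Cytotoxicity counterscreen: CellTiter-Fluor fluorescence was measured in A549 ARE_Fluc cells after 18-24 h of compound exposure in a concentration series. The subsequent BugLite luminescent read reports ARE-luciferase activity.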
# A number is an active result; - = inactive; ? = inconclusive; . = no result given; ! = repeats disagree; [ ] = dose if it differs, or a comment. Sampled rows, rich in hits. Any-hit rate of the full collection: about 3.7%. The call rests on the fitted dose curve; in most records, active means well fitted curve in the direction sought with a large enough effect; inconclusive means small, poorly fitted or top-dose-only effect, or another doubt; inactive means no such curve, though single readings can be large; an effect the other way counts as inactive or inconclusive.
SMILES,ELG1 repair inh,Nrf2 block,Nrf2 ARE act,A549 viability
Cc1cc(NC(=O)C23CC4CC(C2)CC(n2cnc([N+](=O)[O-])n2)(C4)C3)no1,-,-,-,-
Cn1c(N)c(C(=O)COC(=O)c2cc(-c3ccco3)nc3ccccc23)c(=O)n(C)c1=O,11.6µM,-,-,-
COc1ccc(/C=N/Nc2nc(-c3cccnc3)nc3ccccc23)cc1OC,6.5µM,-,-,-
O=C(CSc1nnc(-c2c[nH]c3ccccc23)o1)N1c2ccccc2CCc2ccccc21,?,12µM,-,-
CCn1c(C)nc2cc(S(=O)(=O)C(F)(F)C(F)C(F)(F)F)ccc21 (stereo not drawn),7.3µM,?,-,-
O=C(CSc1nc(-c2ccc(F)cc2)[nH]c1-c1ccc(F)cc1)Nc1ccc2c(c1)OCO2,.,16.4µM,-,?
COc1ccc(-c2nn3c(-c4cc(C)[nH]n4)nnc3s2)cc1,.,-,.,-
COc1ccccc1NS(=O)(=O)c1cc(C(=O)NC2CCN(Cc3ccccc3)CC2)ccc1C,.,5.8µM,-,?
CCOC(=O)c1ccc(S(=O)(=O)N2CCN(c3nc(-c4ccccc4)nc4ccccc34)CC2)cc1,.,?,.,-
Cc1ccc(N/C=C/C(=O)c2ccccc2)cc1Br,?,?,11.2µM,-
CCC1=C/C(=C/c2sc3ccccc3[n+]2CC)CC(C)(C)C1,-,-,?,-
CCCCOc1nnc(-c2ccc(OCC)cc2)c2ccccc12,.,-,-,-
COc1ccc(NC(=O)COc2ccccc2Cc2ccccc2)cc1S(N)(=O)=O,6.5µM,13µM,-,?
COCCNC(=O)C1CCCN(C(=O)/C=C/c2ccccc2)CC1 (stereo not drawn),.,.,-,.
COC(=O)N/N=C\c1c(C)[nH]n(-c2ccccc2)c1=O,-,?,-,?
O=C1Nc2ccccc2/C1=C/c1ccccc1F,-,-,?,-
C[C@H](CO)N1C[C@H](C)[C@@H](CN(C)S(=O)(=O)c2ccc(F)cc2)Oc2ccc(NC(=O)C3CCCCC3)cc2C1=O,-,-,-,-
Cc1cc(NC(=O)CCC(=O)N(Cc2cccs2)C(C(=O)NC2CCCC2)c2ccncc2)no1 (stereo not drawn),-,-,-,-
CCN(C(=O)CSc1nc(-c2ccc(C(C)C)cc2)no1)c1ccccc1,.,-,-,-
CCc1nc(SCC(=O)N2CCCc3ccccc32)c2oc3ccccc3c2n1,?,16µM,-,?
CCn1c(=O)c(=O)[nH]c2cc(C(=O)NCc3ccc(F)cc3)ccc21,-,-,-,-
CCc1ccc(NC(=O)CCc2nnc3ccc(N4CCCC4)nn23)cc1,-,-,-,-
COc1ccc(OCCNC(=O)c2ccccc2OCC(=O)N2CCCCC2)cc1,23.1µM,.,-,-
COc1ccc(C(=O)N(Cc2ccccc2)Cc2ccco2)c(O)c1,.,-,.,-
O=C(/C=C/c1cccc([N+](=O)[O-])c1)Nc1cccc(NC(=O)c2ccco2)c1,21µM,21µM,-,?
SMILES,ELG1 repair inh,Nrf2 block,Nrf2 ARE act,A549 viability
COc1cc(C(=O)NCCC2=CCCCC2)ccc1OCc1c(C)noc1C,-,-,-,-
Cc1nn(Cc2ccc(F)cc2)c2sc(C(=O)Nc3ccc(N4CCOCC4)cc3N3CCOCC3)cc12,18µM,15µM,-,-
CN(C)CCNC(=O)c1cccc2ccc(-c3ccc(-c4ccccc4)cc3)nc12,.,-,4.5µM,?
CC(C)[C@H](NC(=O)C1CCN(S(=O)(=O)c2ccc(F)cc2)CC1)C(=O)NCc1ccco1,-,-,-,-
Cc1nc(N2CCN(C(=O)COc3ccccc3)CC2)c2c(C)c(C)sc2n1,?,21µM,-,-
Cc1cc(C)c(Cn2cnc(-c3ccc([N+](=O)[O-])cc3)c2)c(C)c1,-,21µM,-,?
O=C(CN(Cc1cccs1)C(=O)CSc1nnc(COc2ccccc2)o1)NC1CCCCC1,18µM,-,-,-
O=C(c1ccc2c(=O)n(-c3ccccc3)c(=O)[nH]c2c1)N1CCN(c2ccc(F)cc2)CC1,?,?,-,-
Cc1ccsc1-c1ccnc(-n2cccc2)n1,?,?,5.01µM,-
Cc1ccc(C)c(Nc2nc3ccccc3n3cnnc23)c1,-,-,-,-
O=C1CSc2ccc(C(=O)Nc3cccc(S(=O)(=O)Nc4ccc(Br)cc4)c3)cc2N1,13µM,?,-,-
CC(=O)Nc1ccc(S(=O)(=O)NCCC(=O)Nc2ccc(C)c(F)c2)cc1,-,-,-,-
Cc1[nH]n(-c2ccccc2)c(=O)c1C(=O)c1ccc(Cl)cc1,?,16µM,-,-
CCNC(=O)CCSc1nnc(-c2ccc(O)cc2)o1,.,-,-,-
CCOC(=O)c1cnc(-n2nc(C)cc2C)nc1NNc1nc(C)cc(C)n1,12µM,-,-,-
COc1cc(-c2cc(C(=O)Nc3nc4ccccc4s3)c3ccccc3n2)cc(OC)c1OC,5.17µM,-,-,-
Cc1cc(C(=O)NC2CCCN(Cc3ccccc3F)C2)n[nH]1 (stereo not drawn),-,-,-,-
CCOC(=O)C(C)(C)N(Cc1ccc(C)cc1)S(=O)(=O)c1ccc(Cl)c([N+](=O)[O-])c1,?,-,?,-
COc1cc(NC(=O)CCCSc2nc(-c3ccco3)cc(C(F)(F)F)n2)cc(OC)c1OC,?,?,-,-
Cc1ccc(NC(=O)c2ccc(Cl)c(S(=O)(=O)N3CCCCCC3)c2)nc1,?,23µM,-,?
Cc1ncc(CN2CCC(CO)(CCc3ccccc3)CC2)s1,-,-,-,-
CCOc1ccc(-c2csc(Cn3c(CN4CCN(C)CC4)nc4ccccc4c3=O)n2)cc1,21µM,-,-,-
COc1ccc(Cl)cc1C(=O)Nn1c(-c2cccs2)nc2ccccc2c1=O,6.51µM,-,-,-
Cc1ccc(S(=O)(=O)N2CCN(Cc3csc(C)n3)CC2)cc1,-,-,-,-
CC1=C(C#N)C(c2ccccc2)C2=C(N1)c1ccccc1C2=O (stereo not drawn),-,23.1µM,-,?
SMILES,ELG1 repair inh,Nrf2 block,Nrf2 ARE act,A549 viability
Nc1nc(CSC(=S)N2CCOCC2)nc(Nc2ccccc2)n1,?,?,-,-
COc1ccc(-c2nc3ccc(C(=O)NCC(OC)OC)cc3nc2-c2ccc(OC)cc2)cc1,16µM,-,-,-
CCCCCCCCCn1c2c(c(=N)c3c1CCC3)CCC2,?,?,-,-
COc1ccc(S(=O)(=O)NCc2ccco2)c2ccccc12,-,3.66µM,?,?
Cn1c2cc(Br)sc2c2cnn(Cc3ccccc3F)c(=O)c21,.,-,.,-
O=C(/C=C/c1ccco1)N1CCc2ccccc21,?,?,?,-
COc1cc2c(cc1OC)CN(c1nc(CN3CCCC3)nc3sc(C)c(C)c13)CC2,?,-,-,-
COc1cc(/C=C/C(=O)N2CCCc3ccccc32)cc(OC)c1OC,8.2µM,-,-,-

# Screens as filed in PubChem BioAssay.
